# Laboratory results from PubChem BioAssay (EPA / NIEHS).
# A structure can be active in one record and inactive in another. The source made the active and inactive calls. How the source made its calls: active means hit-call score of the fitted dose curve at least 0.9, where 1 is the maximum; inactive means score below 0.9.
# Experiment: BSK_SAg_PBMCCytotoxicity: PBMC Cytotoxicity Assessment in the BioMAP Diversity Plus: SAg Assay (AID 2283093);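 further: fitted both ways against DMSO so a hit may be loss or gain of signal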
# Conditions: primary human HUVEC with PBMC
# Protocol: BSK_SAg is a cell-based, multiplexed-readout assay that uses umbilical vein endothelium and peripheral blood mononuclear cells, a human vascular primary cell co-culture, with measurements taken at 24 hours after chemical dosing in a 96-well plate.BSK_SAg_PBMCCytotoxicity is an assay component measured in the BSK_SAg assay. It measures Alamar blue related to cell death using Alamar Blue Reduction technology.Data from the assay component BSK_SAg_PBMCCytotoxicity was analyzed into 1 assay endpoint. This assay endpoint, BSK_SAg_PBMCCytotoxicity, was analyzed with bidirectional fitting relative to DMSO as the negative control and baseline of activity. Using a type of viability reporter, gain or loss-of-signal activity can be used to understand changes in the viability. Furthermore, this assay endpoint can be referred to as a secondary readout, because this assay has produced multiple assay endpoints where this one serves a viability function. To generalize the intended target to other relatable targets, this assay endpoint is annotated to the cell cycle intended target family, where the subfamily is cytotoxicity.
# The levels of cell surface (or secreted, indicated by the prefix "s") biomarker endpoints were measured by ELISA. Overt cytotoxicity to cells in confluent adherent cultures (all systems other than the BT system) was assessed by measuring total protein levels using sulforhodamine B (SRB) staining in parallel cultures at the time of biomarker measurements, indicated as SRB endpoints. For proliferation assays for adherent cell types, individual cell types are cultured at sub-confluence and relative cell numbers quantified by SRB staining at time points optimized for each system (48 h: 3C and CASM3C systems; 72 h: BT and HDF3CGF systems; 96 h: SAg system). SRB was performed by staining cells with 0.1% SRB after fixation with 10% TCA and reading wells at 560 nm.Viability and proliferation of PBMC (T cells) was quantified by Alamar Blue reduction for the SAg and BT systems. For PBMC viability (referred to as PBMC Cytotoxicity within the assay endpoint names), cells were plated (75,000/well in a 96-well plate) and then chemical samples added for 1 h before addition of activators, SEB and TSST-1 (20 ng/mL final concentration each). Cells were incubated for 90 h. Then, Alamar Blue (20 uL/well) (Invitrogen, Cat DAL1100) was added for 6 h, and the plates were read with a fluorescence microplate reader at 546/580 nm (excitation/emission). For PBMC proliferation, cells were plated and activated as above but incubated for only 16 h prior to addition of Alamar Blue. Plates were read after 6 h.
SMILES,outcome,AC50
CCn1c2ccccc2c2cc(N)ccc21,inactive,
CC(=O)/C=C/C1=C(C)CCCC1(C)C,inactive,
O=C(O)C[C@H](O)C[C@H](O)/C=C/c1c(C2CC2)nc2ccccc2c1-c1ccc(F)cc1,inactive,
O=C1OC2(c3cc(Br)c(O)c(Br)c3Oc3c2cc(Br)c(O)c3Br)c2c(Cl)c(Cl)c(Cl)c(Cl)c21,,23.5 µM (active)
BrC1CCC(Br)C(Br)CCC(Br)C(Br)CCC1Br (stereo not given),,2.03 µM (active)
C=CCOC(=O)CCC1CCCCC1,inactive,
NCCNCCN,inactive,
Nc1cc([N+](=O)[O-])ccc1Cl,inactive,
CC1COc2ccccc2N1C(=O)C(Cl)Cl (stereo not given),inactive,
CC(=O)O[C@]1(C(C)=O)CC[C@H]2[C@@H]3C[C@H](C)C4=CC(=O)CC[C@]4(C)[C@H]3CC[C@@]21C,inactive,
O=C(O)c1ccc([N+](=O)[O-])cc1,inactive,
O=C=NC1CCC(CC2CCC(N=C=O)CC2)CC1 (stereo not given),,13.3 µM (active)
Cc1cc(C2(c3cc(C)c(O)cc3C)OS(=O)(=O)c3ccccc32)c(C)cc1O,inactive,27.3 µM (active)
CC(C)Oc1ccccc1O,inactive,
CCCCC(CC)COCCC#N (stereo not given),inactive,
CC1CCC(C(C)CS)CC1S (stereo not given),inactive,
CC(C)(COC(=O)c1ccccc1)COC(=O)c1ccccc1,inactive,
CN(CCOc1ccc(CC2SC(=O)NC2=O)cc1)c1ccccn1 (stereo not given),inactive,
O=[N+]([O-])c1cc(C(F)(F)F)ccc1Cl,inactive,
CC(C)c1ccc(C(C)C)cc1,inactive,

SMILES,outcome,AC50
CCCCC/C=C/C=C/C=O,,20 µM (active)
CCc1c(C)cc(N)c(CC)c1N,inactive,
Cc1ccc(O)c(C(C)(C)C)c1,,35.8 µM (active)
N#Cc1ccc(CC(=NNC(=O)Nc2ccc(OC(F)(F)F)cc2)c2cccc(C(F)(F)F)c2)cc1,inactive,
Cc1ccc(Nc2ccc(O)c3c2C(=O)c2ccccc2C3=O)cc1,inactive,
C#C[C@]1(O)CC[C@H]2[C@@H]3CCC4=Cc5oncc5C[C@]4(C)[C@H]3CC[C@@]21C,inactive,
CCC(=O)OCc1ccccc1,inactive,
COC(=O)c1ccc(C)cc1,inactive,
c1ccc2sc(SN(C3CCCCC3)C3CCCCC3)nc2c1,,5.28 µM (active)
CCCCCCCCC=O,inactive,
COc1cc(C=O)ccc1OC(=O)C(C)C,inactive,
O=C(O)c1cn(-c2ccc(F)cc2)c2cc(N3CCNCC3)c(F)cc2c1=O,inactive,
CCCCC(CC)COC(=O)/C=C\C(=O)OCC(CC)CCCC (stereo not given),inactive,
OC1OC[C@@H](O)[C@H](O)[C@H]1O (stereo not given in full),inactive,
CCCCCCCCCCCCCCCCCC(=O)OCC(CC)CCCC (stereo not given),inactive,
c1ccc2c(c1)c1cccc3ccc4cccc2c4c31,inactive,
CCCCCCCCCC=O,inactive,
C[C@H]1C[C@@H]2[C@H]([C@@H](O)C[C@@]3(C)[C@H]2CC[C@]3(O)C(=O)CO)[C@@]2(C)C=CC(=O)C=C12,inactive,
O=C(O)c1cn(C2CC2)c2cc(N3CCNCC3)c(F)cc2c1=O,inactive,
